Source: PubChem BioAssay AID504465 (National Center for Advancing Translational Sciences (NCATS), 2011)
Among all 2,100 compounds or so, about 210 (10%) were called active. About 53% were inconclusive and are not listed. This is one part of the list. A number with no mark means an inactive call. Calls come from the whole dose curve; as a rule, active = well fitted inhibition curve with a large enough effect; inconclusive = small, poorly fitted or top-dose-only effect, or effect the other way; inactive = no such curve, though single readings can be large or run the other way.

Assay: IN Cell qHTS Assay for Inhibitors of the mTORC1 Signaling Pathway in MEF (Tsc2-/-, p53-/-) Cells: Sytravon; note: nearly all actives have a fitted effect of over 60% in size
Conditions: phospho-rpS6 immunofluorescence, 24 h; series mostly up to 38.3 µM; activity, negative = inhibition: at the top concentration
Summary of the method: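 Immunofluorescence of rpS6 phosphorylation (Ser235/236) in mouse embryonic fibroblasts lacking Tsc2 and p53, after 24 h compound exposure; Hoechst-normalized signal imaged, each well scored as % active cells relative to rapamycin (7.5 nM) and DMSO controls.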
Potency is the fitted concentration of half-maximal effect.

SMILES	activity, negative = inhibition [%]	Potency
CCS(=O)(=O)c1ncc(Cl)c(C(=O)Nc2c(C(=O)Nc3cccc(C)c3)oc3ccccc23)n1	-11.7	
CCCS(=O)(=O)N1CC(=O)N(c2ccccc2F)C(C)(C(=O)NC2CCCCCC2)C1 (stereo unspecified)	1.49	
Cc1ccc(-c2cc(C(=O)N3CCN(c4ccccc4)CC3)c3ccccc3n2)cc1C	-15.7	
CCc1ccc(N=C2NC(=O)CC(C(=O)Nc3ccc(OC)cc3)S2)cc1 (stereo unspecified)	15.4	
NC(=O)CSc1nc2ccc(NC(=O)COc3ccccc3Cl)cc2s1	-53.5	
CCN(CCCNC(=O)c1cc2c(=O)[nH]c3ccccc3c2s1)c1ccccc1	-22.3	
CC(C)c1nn2c(=O)cc(COC(=O)c3ccc(NC(=O)c4cccs4)cc3)nc2s1	0	
COc1ccc(Cn2ccc3nc(C)c(C(=O)N4CCN(c5ccc(OC)cc5)CC4)cc3c2=O)cc1	-1.62	
COc1ccc(CCN2C(=O)c3[nH]nc(-c4ccccc4O)c3C2c2ccccc2)cc1 (stereo unspecified)	-4.54	
COc1cc(C2CC(=O)c3c([nH]c(C(=O)OC4CCCCC4)c3C)C2)cc(OC)c1OC (stereo unspecified)	-21.9	
O=C(Cn1cc(SCc2ccc(F)cc2)c2ccccc21)N1CCCCCC1	-24.4	
COc1ccccc1NC(=O)c1c(NCc2ccc(C)o2)sc2c1CCC(C)C2 (stereo unspecified)	0	
Cc1ccccc1CN1C(=O)C(O)(CC(=O)c2ccccc2)c2cc(Cl)ccc21 (stereo unspecified)	-20.8	
CCOC(=O)c1cc(S(=O)(=O)NCc2ccc(OC)cc2)[nH]n1	-9.55	
CC(C)CN(CC(C)C)S(=O)(=O)c1ccc(C(=O)Nc2sc3c(c2C(N)=O)CCN(C(C)C)C3)cc1	6.25	
COc1ccc(C(=O)c2cn(Cc3cccc(C)c3)c3cc4c(cc3c2=O)OCO4)cc1	23.3	
Cc1ccc(CN2C(=O)C(O)(c3c(C)[nH]c4ccccc34)c3ccccc32)cc1 (stereo unspecified)	-20.6	
CCOC(=O)c1cc(-c2ccccc2)n(-c2cccc(C(=O)N(C)c3ccc(C)cc3)c2)c1C	0	
Fc1ccc(-c2csc(=Nc3cccc(C(F)(F)F)c3)n2Cc2ccc3c(c2)OCO3)cc1	6.58	
Cc1ccc(CNS(=O)(=O)c2cc(C(=O)Nc3cccc(C(F)(F)F)c3)ccc2F)cc1	-5.56	
Cc1cccc(C(=O)Nc2ccccc2SCc2cc(=O)c3cccc(C)c3[nH]2)c1	-11.8	
CCOC(=O)c1c(C)oc2ncnc(N3CCN(c4cccc(Cl)c4)CC3)c12	-8.26	
COc1ccc(Cl)cc1NC(=O)c1c(NCc2cccnc2)sc2c1CCC(C)C2 (stereo unspecified)	0	

SMILES	activity, negative = inhibition [%]	Potency
CCC1CCCCN1CCCNC(=O)c1c(C)oc2ncn(CC(C)C)c(=O)c12 (stereo unspecified)	-3.66	
COc1ccccc1Nc1c2c(nc3ccc(NC(=O)c4ccc(N(C)C)cc4)cc13)CCCC2		2.07 µM (active)
CC1C(=O)N2CCCc3cc(S(=O)(=O)Nc4ccc(Br)cc4F)cc1c32 (stereo unspecified)		14.7 µM (active)
CC(C)c1ccc(S(=O)(=O)Nc2ccc3oc4c(c3c2)C(=O)CC(C)(C)C4)cc1	-100	
CCOc1ccc(Nc2nc(-c3cccc(Cl)c3)c3c(n2)-c2ccccc2OC3)cc1		2.07 µM (active)
CCOc1ccc(-n2nc(CO)c(C(=O)NCc3cccs3)n2)cc1	-14	
COc1ccc(-c2nc3cc(NC(=O)Cc4ccc(Cl)cc4)ccc3o2)cc1OC		3.29 µM (active)
COc1cccc(OCc2nc3ccccc3n2CCOc2ccc(C)cc2)c1	-0.601	
CCSc1ccccc1C(=O)Nc1ccc(-c2nc3ccccc3s2)c(O)c1		4.65 µM (active)
COc1ccc(Nc2cc(C(=O)NCCCN(C)Cc3ccccc3)c3ccccc3n2)cc1	0	
CC(C)N(C(=O)CSc1cn(CC(=O)N2CCCCCC2)c2ccccc12)C(C)C	-11.6	
Cc1nn(CCCC(=O)NCCc2ccc(Cl)cc2)c(=O)c2c1sc1ccccc12		11.7 µM (active)
CCOc1cc(C2c3c(-c4ccc(Br)cc4)n[nH]c3C(=O)N2c2ccc(Cl)cc2)ccc1O (stereo unspecified)	-96.1	
COc1ccc(Nc2cc(C(=O)NCCCN3CCN(c4ccc(OC)cc4)CC3)c3ccccc3n2)cc1	0	
O=C(NC1CCN(Cc2ccccc2)CC1)c1ccc(Cn2c(=O)c3ccccc3n(Cc3ccc(F)cc3)c2=O)cc1		2.61 µM (active)
O=C(NCCc1ccccc1Cl)c1ccc2c(=O)n(-c3ccccc3)c(=O)[nH]c2c1	-43.6	
COc1ccc(-c2nc(SCC(=O)Nc3ccc4c(c3)OCCO4)c(-c3ccc(F)cc3)[nH]2)cc1	-6.12	
COc1ccc(Cn2c(C(=O)O)c(CNCc3ccccc3F)c3ccc(OC)cc32)cc1	-12.4	
Cc1ccccc1S(=O)Cc1ccc(C(=O)N2CCN(c3cccc(C)c3C)CC2)o1 (stereo unspecified)		3.69 µM (active)
Cc1ccc(OCC(=O)Nc2nnc(SCc3cc(=O)n4cc(C)ccc4n3)s2)cc1	2.68	
COc1ccc(CNC(=O)CCCc2cn(C)c3ccccc23)c(OC)c1	6.25	
CCOc1ccc(S(=O)(=O)N(C(=O)c2ccncc2)c2ccc3oc(C)c(C(=O)OC)c3c2)cc1		3.29 µM (active)
COc1ccc(NC(=O)c2c(NCc3ccc(C)o3)sc3c2CCC(C)C3)c(OC)c1 (stereo unspecified)	0	
